Test results taken from ChEMBL document CHEMBL3988442, “University of Dundee, Small-Polar-MMV Screening Library” (2021).
For some assays here: Entries with a potency or affinity are not part of this list.

Experiments:
Parameters in all cases: scale not given: direction of the effect not stated beside the values
[1] = target: Protein translocase subunit SecA (Escherichia coli (strain K12)) (UniProt P10408); test: Assay to Identify E. coli SecA ATPase Inhibitors; format: functional; conditions: 30 µM
[2] = target: T1, Ubiquitin-activating enzyme e1, putative (Leishmania donovani (strain BPK282A1)) (UniProt E9BSI1); test: Leishmania donovani Ubiquitin Activating Enzyme (LdE1); format: functional; conditions: 30 µM
T1 sequence (whole entry): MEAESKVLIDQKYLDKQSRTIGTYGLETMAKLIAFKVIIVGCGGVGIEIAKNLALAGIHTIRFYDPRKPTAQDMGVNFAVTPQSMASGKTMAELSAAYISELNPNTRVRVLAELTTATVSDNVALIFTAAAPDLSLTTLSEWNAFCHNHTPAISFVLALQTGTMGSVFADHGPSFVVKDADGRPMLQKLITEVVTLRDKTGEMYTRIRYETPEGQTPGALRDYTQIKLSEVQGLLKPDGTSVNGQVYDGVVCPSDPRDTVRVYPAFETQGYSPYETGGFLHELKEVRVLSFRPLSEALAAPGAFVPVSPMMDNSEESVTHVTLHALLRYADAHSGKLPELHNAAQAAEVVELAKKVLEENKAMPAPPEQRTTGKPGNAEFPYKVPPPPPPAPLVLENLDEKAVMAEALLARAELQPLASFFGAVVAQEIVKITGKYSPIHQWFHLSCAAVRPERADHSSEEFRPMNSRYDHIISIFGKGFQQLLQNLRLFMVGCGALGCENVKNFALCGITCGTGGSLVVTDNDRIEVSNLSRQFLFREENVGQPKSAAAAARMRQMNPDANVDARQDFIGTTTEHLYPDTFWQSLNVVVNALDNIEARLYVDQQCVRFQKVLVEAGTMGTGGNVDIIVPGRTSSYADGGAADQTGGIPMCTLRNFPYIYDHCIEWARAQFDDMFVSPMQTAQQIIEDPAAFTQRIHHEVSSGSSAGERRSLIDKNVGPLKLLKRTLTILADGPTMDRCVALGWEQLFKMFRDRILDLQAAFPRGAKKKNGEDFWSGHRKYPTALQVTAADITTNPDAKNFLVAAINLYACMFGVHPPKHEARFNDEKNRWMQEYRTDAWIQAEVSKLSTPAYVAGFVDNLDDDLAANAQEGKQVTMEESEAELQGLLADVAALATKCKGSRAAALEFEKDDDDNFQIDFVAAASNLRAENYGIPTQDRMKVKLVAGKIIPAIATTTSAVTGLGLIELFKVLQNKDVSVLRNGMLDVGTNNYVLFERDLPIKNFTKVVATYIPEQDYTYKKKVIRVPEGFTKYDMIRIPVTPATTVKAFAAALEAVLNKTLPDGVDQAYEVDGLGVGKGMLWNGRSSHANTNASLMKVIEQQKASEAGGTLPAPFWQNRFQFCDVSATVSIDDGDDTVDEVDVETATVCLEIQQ

[3] = target: AMP-activated protein kinase, AMPK (Homo sapiens) (UniProt P54646+O43741+P54619+Q9UGJ0+Q9Y478+Q13131+Q9UGI9); test: AMP-dependent Kinase enzyme assay. An in vitro enzyme assay that detects ADP turnover that is directly proportional to AMPK activity. This uses naive AMPK that is activated during the assay with MK-8722; format: functional; conditions: 30 µM
[4] = target: Sialic acid-binding Ig-like lectin 9 (Homo sapiens) (UniProt Q9Y336); test: Hs-Siglec9 ALPHAscreen SOP 20170721; conditions: 10 µM
[5] = tested on: Trypanosoma cruzi; test: Trypanosoma cruzi phosphomannomutase and mannose-1-phosphate guanylyltransferase assay; format: functional; conditions: 10 µM
[6] = target: T2, Arginase-2, mitochondrial (Homo sapiens) (UniProt P78540); test: in vitro enzyme assay to detect the production of urea directly proportional to the activity of Arginase II; format: functional; conditions: 33.3 µM; also: in the data most compounds retested in dose-response had high values
T2 sequence (whole entry): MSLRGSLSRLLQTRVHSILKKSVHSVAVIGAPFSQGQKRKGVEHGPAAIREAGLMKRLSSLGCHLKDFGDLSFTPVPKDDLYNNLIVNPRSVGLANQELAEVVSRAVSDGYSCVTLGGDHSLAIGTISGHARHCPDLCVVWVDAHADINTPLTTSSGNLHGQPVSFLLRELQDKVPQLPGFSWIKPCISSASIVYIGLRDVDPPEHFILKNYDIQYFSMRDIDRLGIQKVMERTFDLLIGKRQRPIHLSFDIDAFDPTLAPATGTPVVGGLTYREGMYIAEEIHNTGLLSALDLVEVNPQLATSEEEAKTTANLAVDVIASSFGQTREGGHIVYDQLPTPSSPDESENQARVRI

[7] = target: T3, Proteasome subunit beta (Trypanosoma cruzi) (UniProt O96673); test: Trypanosoma cruzi proteasome chymotrypsin-like activity (TcProtChymo) assay.; also: in the data most compounds retested in dose-response had high values; format: functional; conditions: 9.37 µM
T3 sequence (whole entry): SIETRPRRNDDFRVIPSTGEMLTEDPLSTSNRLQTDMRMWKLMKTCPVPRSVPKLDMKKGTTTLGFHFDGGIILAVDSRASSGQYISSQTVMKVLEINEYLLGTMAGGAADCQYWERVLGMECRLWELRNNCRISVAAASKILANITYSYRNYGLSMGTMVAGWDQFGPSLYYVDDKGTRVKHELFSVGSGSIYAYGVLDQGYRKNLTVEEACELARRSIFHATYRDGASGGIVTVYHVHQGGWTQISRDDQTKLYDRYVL

[8] = organism: Homo sapiens; test: To identify inhibition of the IFN signalling (Jak-Stat) pathway via expression of an eGFP reporter gene under the control of an IFN-stimulated response element (ISRE) containing MxA promoter.; format: functional; conditions: 30 µM
[9] = target: T4, Tyrosyl-tRNA synthetase, putative (Trypanosoma cruzi (strain CL Brener)) (UniProt Q4DSP6); test: Trypanosoma cruzi tyrosyl tRNA synthetase (TcYRS) _High Tyrosine SOP; format: functional; conditions: 30 µM; also: in the data most compounds retested in dose-response had high values
T4 sequence (whole entry): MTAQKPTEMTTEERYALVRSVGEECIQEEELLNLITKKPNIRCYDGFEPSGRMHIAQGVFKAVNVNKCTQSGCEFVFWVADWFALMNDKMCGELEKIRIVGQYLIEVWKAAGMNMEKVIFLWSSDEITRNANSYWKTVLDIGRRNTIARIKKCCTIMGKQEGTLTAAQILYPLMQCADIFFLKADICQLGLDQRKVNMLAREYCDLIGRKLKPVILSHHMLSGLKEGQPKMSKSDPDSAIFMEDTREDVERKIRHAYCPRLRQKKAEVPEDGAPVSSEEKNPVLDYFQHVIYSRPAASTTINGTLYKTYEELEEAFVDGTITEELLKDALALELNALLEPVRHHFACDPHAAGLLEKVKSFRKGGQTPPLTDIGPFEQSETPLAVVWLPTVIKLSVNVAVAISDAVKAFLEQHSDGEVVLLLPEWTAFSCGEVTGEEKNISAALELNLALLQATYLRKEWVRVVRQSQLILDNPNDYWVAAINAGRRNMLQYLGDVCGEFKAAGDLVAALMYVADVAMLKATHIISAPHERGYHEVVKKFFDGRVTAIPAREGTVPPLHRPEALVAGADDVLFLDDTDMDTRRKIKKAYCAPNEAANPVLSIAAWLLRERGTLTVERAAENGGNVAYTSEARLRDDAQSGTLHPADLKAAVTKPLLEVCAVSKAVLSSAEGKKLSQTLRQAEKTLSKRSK

[10] = target: T4, Tyrosyl-tRNA synthetase, putative (Trypanosoma cruzi (strain CL Brener)); test: Trypanosoma cruzi tyrosyl tRNA synthetase (TcYRS) SOP; format: functional; conditions: 30 µM
[11] = target: Chromo domain-containing protein 1 (Saccharomyces cerevisiae (strain ATCC 204508 / S288c) (Baker's yeast)) (UniProt P32657); test: ScCHD-1 Enzyme Inhibition Assay; format: functional; conditions: 30 µM; also: in the data most compounds retested in dose-response had high values
Sequence of Chromo domain-containing protein 1 (Saccharomyces cerevisiae (strain ATCC 204508 / S288c) (Baker's yeast)) (P32657 whole entry, the tested form may be a part): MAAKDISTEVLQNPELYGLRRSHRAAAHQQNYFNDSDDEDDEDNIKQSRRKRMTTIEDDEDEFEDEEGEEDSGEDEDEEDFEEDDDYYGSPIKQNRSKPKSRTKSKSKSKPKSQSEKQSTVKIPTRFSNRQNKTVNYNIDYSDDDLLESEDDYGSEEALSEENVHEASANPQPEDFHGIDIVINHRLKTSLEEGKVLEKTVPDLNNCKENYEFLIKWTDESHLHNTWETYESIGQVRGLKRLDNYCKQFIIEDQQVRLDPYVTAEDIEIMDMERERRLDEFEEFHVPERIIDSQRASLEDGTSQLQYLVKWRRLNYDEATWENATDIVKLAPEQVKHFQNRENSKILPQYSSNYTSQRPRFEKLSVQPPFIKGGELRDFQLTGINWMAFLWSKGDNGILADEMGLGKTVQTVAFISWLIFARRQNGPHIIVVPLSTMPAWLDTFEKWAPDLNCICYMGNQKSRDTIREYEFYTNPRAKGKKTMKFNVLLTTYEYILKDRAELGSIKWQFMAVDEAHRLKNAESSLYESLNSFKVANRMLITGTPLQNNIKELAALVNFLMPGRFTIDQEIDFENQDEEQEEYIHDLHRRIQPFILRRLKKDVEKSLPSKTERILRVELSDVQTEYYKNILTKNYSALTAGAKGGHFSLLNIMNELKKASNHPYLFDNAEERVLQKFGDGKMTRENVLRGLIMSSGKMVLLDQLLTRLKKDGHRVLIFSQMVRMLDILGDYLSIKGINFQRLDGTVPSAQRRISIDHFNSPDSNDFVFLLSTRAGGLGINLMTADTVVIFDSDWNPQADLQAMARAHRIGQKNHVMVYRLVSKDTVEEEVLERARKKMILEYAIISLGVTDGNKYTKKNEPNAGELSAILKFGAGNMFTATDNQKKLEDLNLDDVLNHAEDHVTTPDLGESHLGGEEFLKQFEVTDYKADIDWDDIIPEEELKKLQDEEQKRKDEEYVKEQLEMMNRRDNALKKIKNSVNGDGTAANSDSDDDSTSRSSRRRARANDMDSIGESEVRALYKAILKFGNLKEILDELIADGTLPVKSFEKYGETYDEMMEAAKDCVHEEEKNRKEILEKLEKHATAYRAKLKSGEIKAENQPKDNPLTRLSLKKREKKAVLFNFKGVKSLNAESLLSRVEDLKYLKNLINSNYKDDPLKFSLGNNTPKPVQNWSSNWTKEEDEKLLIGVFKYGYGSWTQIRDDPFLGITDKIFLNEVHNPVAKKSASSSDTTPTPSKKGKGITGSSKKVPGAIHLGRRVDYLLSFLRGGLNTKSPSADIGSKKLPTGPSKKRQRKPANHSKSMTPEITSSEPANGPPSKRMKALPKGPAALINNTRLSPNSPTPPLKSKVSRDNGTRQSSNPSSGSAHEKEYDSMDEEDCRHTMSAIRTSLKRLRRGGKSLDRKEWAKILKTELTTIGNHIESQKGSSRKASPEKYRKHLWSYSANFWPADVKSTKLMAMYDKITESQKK

Sequence of Protein translocase subunit SecA (Escherichia coli (strain K12)) (P10408 whole entry): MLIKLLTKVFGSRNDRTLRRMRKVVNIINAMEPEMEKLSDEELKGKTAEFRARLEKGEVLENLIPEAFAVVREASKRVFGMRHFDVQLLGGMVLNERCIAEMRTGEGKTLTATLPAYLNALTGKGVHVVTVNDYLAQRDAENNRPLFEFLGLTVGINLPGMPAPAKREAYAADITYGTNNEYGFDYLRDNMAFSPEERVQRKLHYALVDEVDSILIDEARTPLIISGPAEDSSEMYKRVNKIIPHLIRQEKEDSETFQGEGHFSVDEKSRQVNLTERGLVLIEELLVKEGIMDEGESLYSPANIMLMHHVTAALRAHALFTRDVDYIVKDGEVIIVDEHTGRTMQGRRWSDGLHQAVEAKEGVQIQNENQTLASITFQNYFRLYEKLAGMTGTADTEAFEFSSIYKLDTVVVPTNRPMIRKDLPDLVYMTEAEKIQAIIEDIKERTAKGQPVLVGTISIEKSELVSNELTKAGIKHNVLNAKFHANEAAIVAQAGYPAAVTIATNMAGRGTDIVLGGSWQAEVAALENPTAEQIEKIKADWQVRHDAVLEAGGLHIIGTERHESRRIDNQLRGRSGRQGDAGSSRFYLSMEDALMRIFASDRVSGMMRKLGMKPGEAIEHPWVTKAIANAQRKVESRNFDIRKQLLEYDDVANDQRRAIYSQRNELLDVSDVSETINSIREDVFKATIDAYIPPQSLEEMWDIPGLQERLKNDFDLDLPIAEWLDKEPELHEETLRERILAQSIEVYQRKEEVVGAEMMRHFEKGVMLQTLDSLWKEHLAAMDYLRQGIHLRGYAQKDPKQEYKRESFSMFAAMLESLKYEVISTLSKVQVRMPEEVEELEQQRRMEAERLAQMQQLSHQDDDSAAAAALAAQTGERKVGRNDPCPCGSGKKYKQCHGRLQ
Sequence of Sialic acid-binding Ig-like lectin 9 (Homo sapiens) (Q9Y336 whole entry): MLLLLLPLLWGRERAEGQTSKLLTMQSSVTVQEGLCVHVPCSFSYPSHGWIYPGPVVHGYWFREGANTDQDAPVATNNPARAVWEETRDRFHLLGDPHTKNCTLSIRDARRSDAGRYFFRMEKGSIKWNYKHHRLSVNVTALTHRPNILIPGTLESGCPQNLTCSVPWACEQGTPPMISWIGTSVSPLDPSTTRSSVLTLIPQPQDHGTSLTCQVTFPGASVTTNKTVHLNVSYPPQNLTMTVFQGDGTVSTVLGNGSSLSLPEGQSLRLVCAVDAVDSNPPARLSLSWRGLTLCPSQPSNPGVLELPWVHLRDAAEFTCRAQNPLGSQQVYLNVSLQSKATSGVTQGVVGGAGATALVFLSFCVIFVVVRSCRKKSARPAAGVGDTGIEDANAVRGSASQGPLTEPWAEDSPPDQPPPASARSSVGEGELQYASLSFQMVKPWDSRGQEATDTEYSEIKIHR

SMILES | Percent Effect [1] [%] | Percent Effect [2] [%] | Percent Effect [3] [%] | Percent Effect [4] [%] | Percent Effect [5] [%] | Percent Effect [6] [%] | Percent Effect [7] [%] | Percent Effect [8] [%] | Percent Effect [9] [%] | Percent Effect [10] [%] | Percent Effect [11] [%]
O=C(c1cccc(CN2CCCC2)c1)N1CCCC(n2cncn2)C1 (configuration not stated) | -4.8 | 21.6 | -12.1 | -3.07 | -0.849 | -10 | 16.2 | 23.3 | 6.4 | 16.1 | -2.99
CC(NC(=O)NCCCOC1CCCCC1)c1nncn1C (configuration not stated) | -0.354 | 2.7 | -2.09 | 21.6 | 4.18 | -1.29 | 16.2 | 5.68 | 3.96 | 25.6 | -7.07
CC(C)c1noc(CCC(=O)NC(C)c2nnc3n2CCCCC3)n1 (configuration not stated) | -2.21 | -2.7 | -3.53 | -8.65 | -1.47 | -2.23 | 2.83 | -7.58 | -9.68 | 1.24 | 80
CC(C)NS(=O)(=O)c1cc(C(=O)O)cc(-c2ccccc2CN(C)C)c1 | -5.51 | 0 | -1.94 | -2.62 | -6.16 | 4.22 | 3 | 1.46 | 1.07 | 3.7 | -3.44
Cn1cc(C2CCCN2C(=O)CCCOCc2ccccc2)cn1 (configuration not stated) | -4.26 | 10.1 | -1.48 | -1.07 | 4.25 | -1.9 | 7.62 | 2.8 | 0.493 | 3.8 | -7.66
CC(C)(C)NC(=O)C1CSCN1S(=O)(=O)c1cccc(F)c1 (configuration not stated) | 1.74 | 8.22 | -2.49 | -2.56 | -8.81 | 0.909 | 20.2 | 12.2 | 3.23 | 10 | -1.73
COc1ccc2c(c1)CC(NC(=O)NCc1cccs1)CO2 (configuration not stated) | 2.24 | 7.79 | 5.45 | -2.89 | -5.62 | -112 | 5.4 | 5.91 | 2.12 | 8.97 | -2.81
COC(=O)C(NC(=O)c1ccco1)c1cc(F)ccc1F (configuration not stated) | -3.29 | 5.2 | 19.7 | 11.4 | 6.93 | -0.712 | 9.46 | -16.9 | 1.94 | 14.6 | -8.66
Cc1cc2c(cc1C)C(NCc1nnc3n1CCCCC3)CCCO2 (configuration not stated) | 0.0306 | 2.7 | -8.53 | 10.2 | 6.94 | 17.1 | 0.944 | -23.2 | 2.15 | 6.17 | -5.02
CC(=O)N1CCN(c2cc(C3CN(C)CCO3)nc(C)n2)CC1 (configuration not stated) | -3.82 | 12.2 | 9.39 | 0.199 | -3.36 | -1.16 | 14.8 | 12.3 | 5.38 | 14.3 | -1.64
COc1ccc(NC(C)C(=O)N2CCN(c3ncccn3)CC2)cn1 (configuration not stated) | -5.21 | 8.22 | -137 | -2.83 | 3.13 | 8.18 | 0.71 | -4.13 | 3.23 | 7.5 | -3.06
CC(C)S(=O)(=O)NCC1CCCN(C(=O)c2cccnc2)C1 (configuration not stated) | -1.12 | 11 | -1.03 | -2.93 | -3.53 | 0.455 | 21.3 | 15 | 3.23 | 10 | -3.28
Cc1nnn2c1COCC(CNC(=O)c1ccc3[nH]ccc3c1)C2 (configuration not stated) | -2.29 | 13 | -0.0167 | 8.82 | 9.73 | -46.9 | 18.1 | 14.9 | 6.45 | 13.6 | -3.15
Cn1cc(N2CC3(CCN(Cc4cccs4)CC3)OCC2=O)cn1 | -0.959 | -2.74 | -1.55 | 15.7 | 2.38 | 3.19 | 3.68 | 2.59 | -14.6 | 8.64 | -2.76
CN(Cc1ccco1)C(=O)C1CSCN1C(=O)c1cccnc1 (configuration not stated) | -3.86 | 0 | 0.482 | 1.7 | 0.467 | -3.96 | 4.65 | -7.95 | -0.493 | 1.24 | -0.736
O=C(NCc1nnc2n1CCCCC2)N1CCc2sccc2C1 | 0.647 | 16.5 | -6.61 | 2.88 | 1.95 | 2.8 | 13 | 16.8 | 0 | 10.1 | -27
CCOCCn1c(=O)[nH]c2cc(C(=O)N(C)Cc3nc(C)cs3)ccc21 | -0.0499 | 8.11 | -5.57 | 8.59 | -2.9 | 0.476 | 21 | 1.41 | 5.82 | 17.1 | -3.61
CC1c2ncc(CN3CCN(C)CC3)n2CCN1Cc1cccnc1 (configuration not stated) | -2.48 | 8 | -3.01 | 1.22 | 5.41 | -51.8 | 7.35 | -9.88 | 5.21 | 5 | -7.93
COc1cccc(C(=O)N2CCc3ncnc(C)c3CC2)c1 | -2.5 | 2.74 | -0.34 | 2.4 | -5.16 | 0.399 | 10.4 | 2.5 | 6.25 | 11.1 | -8.63
Cc1cc(C)n(CC2CCCN2C(=O)c2cnn(C)c2C2CC2)n1 (configuration not stated) | -0.918 | 2.7 | 11.2 | 10.3 | 0.65 | -0.554 | 0.718 | 9.84 | 2.97 | 1.22 | 10.5
Cc1cc(C)n(CC(=O)N2CCC(NS(C)(=O)=O)CC2)n1 | -2.87 | 15.8 | 1.32 | 0.107 | -1.69 | -2.3 | 8.69 | -0.413 | 5.39 | 12.2 | -9.21
CCn1cnnc1C1CCN(C(=O)c2cccc3c2ccn3C)CC1 | -5.72 | 18.2 | -2.51 | 0.647 | 3.37 | -4.63 | 7.43 | -1.75 | 7.77 | 24.4 | -13.2
